Assay outcomes: PubChem, National Center for Advancing Translational Sciences (NCATS)
Hits are enriched below; roughly 19% of the tested compounds scored in any of these assays.
TDP1 cell CPT: qHTS for Inhibitors of human tyrosyl-DNA phosphodiesterase 1 (TDP1): qHTS in cells in presence of CPT; chicken DT40 Tdp1-/-;hTDP1 cells + 20 nM CPT, ATP luminescence, 48 h; Potency, µM (highest dose often 46.2 µM), usual class: inhibitors; 12% of 420,000 active; also: nearly all actives have a fitted effect of over 55% in size
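Chicken DT40 Tdp1-/- cells complemented with human TDP1, 400 cells/well, exposed to compounds plus 20 nM camptothecin for at least 48 h at 37 C; viability read as ATP content by CellTiter-Glo luminescence.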
IL-1B inflam inh: qHTS for Inhibitors of Inflammasome Signaling: IL-1-beta AlphaLISA Primary Screen; THP-1 LPS/ATP IL-1B secretion, AlphaLISA, 16 h; stronger effect = lower value; activity change, % at 57.5 µM; 4.7% of 360,000 active; in the data active = activity change below about -50%; inconclusive = mostly about -30% to -49%
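THP-1 cells pretreated 1 hr with compounds (up to 57.5 uM final), then stimulated with LPS (250 ng/mL final) plus ATP (1.25 mM final); secreted IL-1B measured by AlphaLISA after 16 hr, decreased signal indicating inhibition.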
HepG2 viability: qHTS for Inhibitors of TGF-b: Cytotox Counterscreen | 0.76% of 410,000 active | AID 588856, 2011 | HepG2 CAGA-GFP viability, ATP luminescence, 18 h | Potency, µM (doses to about 46.1 µM), most hits filed as cytotoxic
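CellTiter-Glo luminescence gave cytotoxicity after 18 hours at 37 degrees C. The cells were HepG2 CAGA-GFP in 1% FBS DMEM, stimulated with 500 pg/mL TGF-beta after compound addition. %Activity was normalised to no-cell wells (complete cell-killing) and DMSO (no toxicity), and curves were fitted and classified.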
DT40 TDP1 no CPT: qHTS for Inhibitors of human tyrosyl-DNA phosphodiesterase 1 (TDP1): qHTS in cells in absence of CPT. DT40 Tdp1-/- hTDP1 cells, no CPT, ATP luminescence, 48 h. Potency, µM (doses to about 46.2 µM), most hits filed as inhibitors. 15% of 420,000 active. AID 686978, 2013; also: nearly all actives have a fitted effect of over 55% in size
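Growth of hTDP1-complemented DT40 Tdp1-knockout cells is measured by ATP luminescence after at least 48 hr compound exposure at 37 °C, with DMSO substituting for the 20 nM CPT used in the parallel screen.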
TGFb inhibitor: qHTS for Inhibitors of TGF-b | Potency, µM (titrated, usually from 46.1 µM), hits mostly inhibitors | 1.2% of 410,000 active | AID 588855, 2011 | HepG2 CAGA-GFP TGF-b/SMAD3 reporter, GFP fluorescence, 18 h; TGF-beta stimulated, 500 pg/mL final; also: nearly all actives have a fitted effect of over 65% in size
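Read-out: total well GFP (ex488/em500-530) summed from mean per-cell fluorescence. Cells: HEPG2 CAGA-GFP, 1% FBS DMEM, 18 h at 37 degrees C with 500 pg/mL final TGF-beta. Unstimulated wells served as the full-inhibition control; stimulated DMSO wells = 0%.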
S-ASM inh: Inhibitors of Secretory Acid Sphingomyelinase (S-ASM): qHTS; AID 504937, 2011; 0.006% of 340,000 active; Potency, µM (doses to about 57.5 µM), hits mostly inhibitors; placental ASM, HMU-PC fluorogenic substrate, 60 min; Sphingomyelin phosphodiesterase (Homo sapiens), P17405
Target sequence (P17405 47-631 limits assumed): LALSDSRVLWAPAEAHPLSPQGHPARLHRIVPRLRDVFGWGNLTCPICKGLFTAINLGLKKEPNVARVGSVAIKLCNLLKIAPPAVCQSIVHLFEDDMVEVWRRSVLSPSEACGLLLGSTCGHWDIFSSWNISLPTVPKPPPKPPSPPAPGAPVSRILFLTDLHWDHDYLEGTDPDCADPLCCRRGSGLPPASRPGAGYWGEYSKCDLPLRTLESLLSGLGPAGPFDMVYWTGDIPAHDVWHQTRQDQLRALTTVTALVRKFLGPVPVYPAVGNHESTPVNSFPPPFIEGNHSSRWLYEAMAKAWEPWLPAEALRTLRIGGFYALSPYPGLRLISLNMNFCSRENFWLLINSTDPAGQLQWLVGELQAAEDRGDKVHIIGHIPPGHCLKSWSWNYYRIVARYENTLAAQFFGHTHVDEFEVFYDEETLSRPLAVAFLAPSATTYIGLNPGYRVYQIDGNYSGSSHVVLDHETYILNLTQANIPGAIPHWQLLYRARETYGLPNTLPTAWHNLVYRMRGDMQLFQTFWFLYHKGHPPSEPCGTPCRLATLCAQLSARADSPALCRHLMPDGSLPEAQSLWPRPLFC
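HMU-PC0 cleavage (9 uM final) by human placental ASM, 60 min at 37 °C following 10 min compound exposure at RT; stopped at pH 10, fluorescence Ex 386/Em 447 nm.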
A number is an active result; [ ] = another dose, or the depositor's remark. Unless noted, calls follow the shape of the dose curve; as a rule, active = well fitted curve in the direction sought with a large enough effect; inconclusive = small, poorly fitted or top-dose-only effect, or another doubt; inactive = no such curve, though single readings can be large; an effect the other way counts as inactive or inconclusive.

For CCOC(=O)c1c(NC(=O)c2ccc(S(=O)(=O)N(CC(C)C)CC(C)C)cc2)sc2c1CCN(CC)C2 the results were TDP1 cell CPT 8.2µM, HepG2 viability inactive, DT40 TDP1 no CPT 16.4µM and TGFb inhibitor inactive.
Screening COc1ccc([C@H]2CC(=O)C=C(c3ccc(CNC(=O)OC(C)(C)C)cc3)C2)cc1 returned TDP1 cell CPT inconclusive, IL-1B inflam inh inactive, HepG2 viability inactive, DT40 TDP1 no CPT 23µM, TGFb inhibitor inconclusive and S-ASM inh inactive.
Cc1ccc(NC(=O)Nc2ncccc2C)cc1 was read as TDP1 cell CPT inactive, IL-1B inflam inh inactive, HepG2 viability inactive, DT40 TDP1 no CPT inactive, TGFb inhibitor inactive and S-ASM inh inactive.
`COc1ccc(C2=CC(=O)C[C@H](c3ccc(OC)c(OC)c3)C2)cc1` gave TDP1 cell CPT 13µM, IL-1B inflam inh inactive, HepG2 viability inactive, DT40 TDP1 no CPT 18µM, TGFb inhibitor inactive and S-ASM inh inactive.
CCOC(=O)c1c(-c2cc(OC)c(OC)c(OC)c2)csc1NC(=O)c1ccccc1 was read as TDP1 cell CPT inconclusive, IL-1B inflam inh inactive, HepG2 viability inactive, DT40 TDP1 no CPT 18.4µM and TGFb inhibitor inactive.
Cc1ccccc1OCC(=O)Nc1ccccc1C(=O)OCc1cc(=O)n2c(C)csc2n1 was read as TDP1 cell CPT 2.6µM, HepG2 viability inactive, DT40 TDP1 no CPT 4.6µM and TGFb inhibitor inactive.
For CC(C)CC(=O)NC(=S)NNC(=O)c1ccc(NC(=O)C2CCCCC2)cc1 the results were TDP1 cell CPT 21µM, IL-1B inflam inh inactive, HepG2 viability inactive, DT40 TDP1 no CPT 12µM, TGFb inhibitor inactive and S-ASM inh inactive.
CS(=O)(=O)c1cccc(-c2nnc(NC(=O)c3ccc(S(=O)(=O)N4CCCC4)cc3)o2)c1 was read as TDP1 cell CPT inactive, IL-1B inflam inh inactive, HepG2 viability inactive, DT40 TDP1 no CPT inactive, TGFb inhibitor inactive and S-ASM inh inactive.
CCOc1ccccc1NC(=S)N1CCN(c2ccccc2F)CC1 was read as TDP1 cell CPT inconclusive, IL-1B inflam inh inactive, HepG2 viability inactive, DT40 TDP1 no CPT 20.6µM, TGFb inhibitor inactive and S-ASM inh inactive.
Screening CCOc1nc(C#N)nc(N(c2ccccc2)c2ccccc2)n1 returned TDP1 cell CPT inactive, HepG2 viability inactive, DT40 TDP1 no CPT inactive and TGFb inhibitor inactive.
Screening COc1cc2c(cc1NC(=O)C(C)N1CCN(S(=O)(=O)c3ccc(C)c(C)c3)CC1)oc1ccccc12 (configuration not stated) returned TDP1 cell CPT inactive, IL-1B inflam inh inactive, HepG2 viability inactive, DT40 TDP1 no CPT inactive, TGFb inhibitor inactive and S-ASM inh inactive.
`COc1ccc(-n2nnnc2SCC(=O)Nc2ccccc2N2CCOCC2)cc1OC` gave TDP1 cell CPT inactive, IL-1B inflam inh inactive, HepG2 viability inactive, DT40 TDP1 no CPT inactive, TGFb inhibitor inactive and S-ASM inh inactive.
Screening CCCn1cc(CN2CCC(C(=O)Nc3cccc(-c4cscn4)c3)CC2)c(C)n1 returned TDP1 cell CPT inconclusive, IL-1B inflam inh -72, HepG2 viability inactive, DT40 TDP1 no CPT inconclusive, TGFb inhibitor inactive and S-ASM inh inactive.
Screening C[C@]12CCC3c4ccc(O)cc4CCC3C1CC/C2=N\N (some centres not stated) returned TDP1 cell CPT inactive, IL-1B inflam inh inactive, HepG2 viability inactive, DT40 TDP1 no CPT inconclusive, TGFb inhibitor inactive and S-ASM inh inactive.
For CC1CCN(S(=O)(=O)c2cc(C(=O)N3CCN(c4ncccn4)CC3)ccc2Br)CC1 the results were TDP1 cell CPT inconclusive, IL-1B inflam inh inactive, HepG2 viability inactive, DT40 TDP1 no CPT 23µM, TGFb inhibitor inactive and S-ASM inh inactive.
For COc1ccc2cc3c(N)nn(C(=O)c4ccccc4[N+](=O)[O-])c3nc2c1 the results were TDP1 cell CPT 2.6µM, HepG2 viability inactive, DT40 TDP1 no CPT 2.3µM and TGFb inhibitor inactive.
CCOC(=O)Cn1c2c(c(=N)c3c1CCC3)CCC2 was read as TDP1 cell CPT inactive, IL-1B inflam inh inactive, HepG2 viability inactive, DT40 TDP1 no CPT inactive, TGFb inhibitor inactive and S-ASM inh inactive.
Screening O=[N+]([O-])c1cccc(S(=O)(=O)Nc2ccc(Cc3ccncc3)cc2)c1 returned TDP1 cell CPT inconclusive, IL-1B inflam inh inactive, HepG2 viability inactive, DT40 TDP1 no CPT inconclusive, TGFb inhibitor inactive and S-ASM inh inactive.
For CCCCNC(=O)CCC(=O)Nc1ccc2nc(N3CCN(C)CC3)cc(C)c2c1 the results were TDP1 cell CPT inactive, IL-1B inflam inh inactive, HepG2 viability inactive, DT40 TDP1 no CPT inactive, TGFb inhibitor inactive and S-ASM inh inactive.
For Cc1cccn2c(=O)c3cc(C(=O)NC(C)c4ccccc4)c(=N)n(CCCn4ccnc4)c3nc12 (configuration not stated) the results were TDP1 cell CPT inconclusive, IL-1B inflam inh -83, HepG2 viability inactive, DT40 TDP1 no CPT inconclusive, TGFb inhibitor inactive and S-ASM inh inactive.
`COc1ccccc1/C=C1\SC(=S)N(CCC(=O)NCCCN2CCOCC2)C1=O` gave TDP1 cell CPT inactive, IL-1B inflam inh inactive, HepG2 viability inactive, DT40 TDP1 no CPT inconclusive, TGFb inhibitor inactive and S-ASM inh inactive.
`O=C(NCc1ccccc1)Nc1nnc([C@@H]2C[C@H](O)[C@@H](CO)O2)s1` gave TDP1 cell CPT inactive, IL-1B inflam inh inactive, HepG2 viability inactive, DT40 TDP1 no CPT inactive and TGFb inhibitor inactive.
Screening CC(CNC(=O)c1ccc2c(c1)nc1n2CCOC1)c1ccccc1 (configuration not stated) returned TDP1 cell CPT inactive, HepG2 viability inactive, DT40 TDP1 no CPT inactive and TGFb inhibitor inactive.
`Cc1ccc(S(=O)(=O)Nc2cccc(-c3cn4cccc(C)c4n3)c2)cc1` gave TDP1 cell CPT inconclusive, HepG2 viability inactive, DT40 TDP1 no CPT inconclusive and TGFb inhibitor inconclusive.
CCCc1ccc(NC(=O)C2CCCN(c3cnccn3)C2)cc1 (configuration not stated) was read as TDP1 cell CPT 20.6µM, IL-1B inflam inh inactive, HepG2 viability inactive, DT40 TDP1 no CPT 20.6µM, TGFb inhibitor inactive and S-ASM inh inactive.
COc1ccc(N2CCN(c3oc(/C=C/c4cc(OC)c(OC)c(OC)c4)nc3C#N)CC2)cc1 was read as TDP1 cell CPT 2.9µM, HepG2 viability inactive, DT40 TDP1 no CPT 3.7µM and TGFb inhibitor inactive.
Screening O=C(Nc1ccccc1)NC1CCCCC1 returned TDP1 cell CPT inactive, IL-1B inflam inh inactive, HepG2 viability inactive, DT40 TDP1 no CPT inactive, TGFb inhibitor inconclusive and S-ASM inh inactive.
Screening CCN(CC)CCOC(=O)c1ccc(NC(=O)c2cc3c(=O)n(CC)c4ccccc4c3s2)cc1 returned TDP1 cell CPT 5.17µM, HepG2 viability inactive, DT40 TDP1 no CPT 5.17µM and TGFb inhibitor inactive.
